Assay results taken from PubChem BioAssay AID1986 (Sanford-Burnham Center for Chemical Genomics, 2009).
Screen size: about 290,000 compounds; about 890 (0.31%) were called active. Rule as the data show it: active = inhibition mostly above about 52% (no sharp cut-off); inactive = mostly below about 76%. This excerpt belongs to a sample that is enriched for actives.

Test: inhibitors of HIV fusion peptide binding, primary screen, biochemical, uHTS, fluorescence dequenching (AID 1986)
Details: cell-free peptide binding, 30 min, stronger effect = higher value
[1] = measured here: repeat confirmation average inhibition, at 18.6 µM

SMILES | inhibition (at 20 µM) | inhibition [1]
Cc1ccc(S(=O)(=O)/N=C2/NC(=O)/C(=C/c3ccncc3)S2)cc1 | 0.8% (inactive) | –
CN(CC(=O)Nc1ccc(F)c(F)c1F)c1ncnc2sccc12 | 0.3% (inactive) | –
Cc1cc(NC(=S)N(Cc2ccc(Br)cc2)Cc2ccc(C(=O)O)cc2)ccc1Cl | 59.2% (active) | –
O=[N+]([O-])c1ccc(S(=O)(=O)Nc2nc3ccccc3nc2Nc2ccccc2)cc1 | 1% (inactive) | –
COC(=O)CC1COc2ccccc2N1C(=O)c1ccc(Cl)cc1 (configuration not stated) | -3% (inactive) | –
CC1(C)C(=O)OC(c2cccs2)C(C)(C)C1=O (configuration not stated) | 0.5% (inactive) | –
CCOC(=O)c1c(/N=C/C2=C(O)CCCC2=O)sc(C)c1C | 52.3% (active) | –
CCOC(=O)c1c(C)[nH]c(C(=O)COC(=O)CCSc2ccccc2)c1C | 0.3% (inactive) | –
O=C(O)c1cccc(Cn2c(Cl)c(/C=N/NC(=O)c3ccccc3O)sc2=O)c1 | 28.1% (inactive) | –
Cc1ccc(Nc2nc(N)c([N+](=O)[O-])c(N3CCOCC3)n2)cc1 | -3.1% (inactive) | –
Cc1cc(-c2csc(NC(=O)c3ccc(C#N)cc3)n2)c(C)n1Cc1ccccc1 | 15.9% (inactive) | –
O=C(NCc1ccco1)c1ccc(Cl)nc1 | -2% (inactive) | –
Cn1nc(-c2ccccc2)c(/C=N/O)c1Cl | -1.8% (inactive) | –
CCOC(=O)CC1C(=O)NCCN1c1nc2ccc(C)cn2c(=O)c1/C=C1\SC(=S)N(C(C)CC)C1=O (configuration not stated) | 148% (inactive) | –
Cc1cc(/C=C(/C#N)c2nc3ccccc3[nH]2)c(C)n1-c1ccccc1C(=O)O | 9.7% (inactive) | –
O=C1c2ccsc2SCCN1Cc1c(F)cccc1Cl | -0.5% (inactive) | –
O=C1CN(/N=C/c2ccc([N+](=O)[O-])o2)C(=O)N1 | 146% (inactive) | –
Cc1ccc(NC(=O)CSCc2cc(=O)n3cc(C)sc3n2)c(C)c1 | 0% (inactive) | –
CC(C)(C)n1nc2c(c1NC(=O)Cc1cccc3ccccc13)CS(=O)C2 (configuration not stated) | -1.8% (inactive) | –
CCOC(=O)N1CCN(C(=O)C2CCN(S(=O)(=O)c3c(C)cc(C)cc3C)CC2)CC1 | -1.7% (inactive) | –
CCO/C(C)=C1/SC(=S)NC1=O | -1% (inactive) | –
COc1ccc(Nc2nc3ccccc3nc2NS(=O)(=O)c2cccs2)cc1 | 45.5% (inactive) | –
COc1cc(N2CCCC2)c(OC)cc1/C=c1/sc2nc3ccccc3n2c1=O | -3.3% (inactive) | –

SMILES | inhibition (at 20 µM) | inhibition [1]
COc1ccccc1CNC(=O)C1CCC(CNS(=O)(=O)c2ccc(F)cc2)CC1 (configuration not stated) | -1% (inactive) | –
COc1cc(C(C)=O)ccc1COc1ccc(C(=O)O)cc1OC | 2.1% (inactive) | –
C/C(CC(=O)Nc1ccc(Cl)c(C(F)(F)F)c1)=N\NC(=O)c1cc2ccccc2cc1O | 67.3% (active) | –
Cc1cccc(NC(=O)CN2C(=O)N/C(=C/c3ccc(-c4cccc(C(=O)O)c4C)o3)C2=O)c1 | 28.4% (inactive) | –
NC(=O)C[n+]1cccc2ccccc21 | 1.3% (inactive) | –
N#Cc1c(-c2ccccc2)cc(-c2ccco2)c(C#N)c1N | 70.5% (active) | –
CC(C)CNC(=O)c1cccc(NC(=O)CCc2ccccc2)c1 | 0.2% (inactive) | –
COc1ccccc1N=Nc1c(O)[nH]c2ccc(Br)cc12 | 74.7% (active) | 70.2%
O=C(Cn1cccc1C(=O)c1ccccc1)NCc1ccc2c(c1)OCO2 | -0.1% (inactive) | –
COc1ccc(-n2ncc(C(=O)NC3CC3)c2C2CCN(C(=O)OC(C)(C)C)CC2)cc1 | 1.2% (inactive) | –
COc1cccc(/C=c2\sc3nc(-c4cccs4)nn3c2=O)c1OC | 2.8% (inactive) | –
CC1=C(C(=O)Nc2ccc(C(=O)NC(C)c3ccccc3)cc2)SCCO1 (configuration not stated) | 2.3% (inactive) | –
O=c1[nH]c2ccccc2nc1/C=C(\O)c1cccs1 | 66.1% (active) | –
Cc1ccc(N=C2NC(=O)/C(=C/C=C/c3ccco3)S2)cc1 | 52.6% (inactive) | 1.5%
COc1cc(/C=C2\SC(=Nc3ccc(N4CCOCC4)cc3)N(C)C2=O)ccc1OC(C)C(=O)O (configuration not stated) | 0.3% (inactive) | –
CC1(C)CC(NCc2cccc([N+](=O)[O-])c2)CC(C)(C)N1 | -1.8% (inactive) | –
Cc1ccc(S(=O)(=O)Nc2nc3ccccc3nc2Nc2cccc(S(=O)(=O)N3CCCC3)c2)cc1 | 72.4% (active) | –
Cc1cc2nc(-c3ccc(SCc4ccc(C(=O)O)cc4)nc3)[nH]c2cc1C | 56.9% (active) | –
O=C(O)CCN1C(=O)/C(=C/c2ccc(-c3nc4ccccc4s3)o2)SC1=S | 24.8% (inactive) | –
CC(C)CNC(=O)c1cccc(NC(=O)c2ccco2)c1 | -0.6% (inactive) | –
CN(CC(=O)Nc1ccc(C(N)=O)cc1)CC(=O)Nc1ccccc1Br | 0.7% (inactive) | –
COc1ccc(Cc2nc3ccccc3[nH]c2=O)cc1 | -2.8% (inactive) | –
O=C(c1ccc(Cl)cc1)c1c[nH]c(C(=O)NNc2ccccc2)c1 | -4.1% (inactive) | –

SMILES | inhibition (at 20 µM) | inhibition [1]
Cc1cc(C)cc(OCC(=O)Nc2nc(-c3cccnc3)cs2)c1 | -0.2% (inactive) | –
CC1=C(C#N)C(=O)N(C2CCS(=O)(=O)C2)C(=O)/C1=C\c1ccc(C)o1 (configuration not stated) | 101% (active) | –
COC(=O)c1c(C(=O)NCc2ccccc2)ncn1CC(O)COc1ccccc1 (configuration not stated) | -0.4% (inactive) | –
N#C/C(=C\c1ccc(C(=O)O)cc1)c1nc2sc3c(c2c(=O)[nH]1)CCCC3 | 103% (active) | –
O=C1NC(=O)/C(=C/c2ccccc2OCc2ccccc2)S1 | 31.6% (inactive) | –
O=C(Nc1nccs1)c1cc(S(=O)(=O)N2CCCCC2)ccc1Cl | -1.5% (inactive) | –
Cc1ccc(-n2nnc(-c3cc4ccccc4nc3Cl)n2)cc1 | 0.2% (inactive) | –
O=C(CSc1nc(O)cc(=O)[nH]1)N1c2ccccc2Sc2ccccc21 | 2.6% (inactive) | –
O=C(/C=C/c1ccco1)Nc1ccccc1C(=O)O | 58.3% (inactive) | 24.2%
O=C1Nc2ccccc2Oc2cc([N+](=O)[O-])ccc21 | 13% (inactive) | –
CC(C(=O)O)N1C(=O)/C(=C/C=C/c2ccco2)SC1=S (configuration not stated) | 88.9% (active) | –
CC1(C)CCCC2=C1CC1C(=O)N(Cc3cccnc3)C(=O)C1C2 (configuration not stated) | 1.5% (inactive) | –
Cc1ccc2c(c1)c(/C=C/c1cc[n+](C)cc1)c(C)n2C | 159% (inactive) | –
Cn1cccc1/C=C1\SC(=S)N(NC(=O)c2ccccc2)C1=O | 35.3% (inactive) | –
COc1c2ccccc2c(OC)c2ccccc12 | 1.5% (inactive) | –
O=C(O)c1cccc(Cn2c(Cl)c(/C=N/NC(=O)c3cc4ccccc4cc3O)sc2=O)c1 | 61.5% (active) | –
COc1cc2ccccc2cc1C(=O)NC(=S)Nc1cccc(C(=O)O)c1 | 58.8% (active) | –
CCn1nc([N+](=O)[O-])c(C(C#N)c2nc3ccccc3n2C)c(Cl)c1=O (configuration not stated) | 9.2% (inactive) | –
O=C1/C(=C\c2ccco2)CCC/C1=C\c1ccco1 | 69.6% (inactive) | 3.2%
COc1ccc(C(=O)N/N=C(\C)c2ccc3c(c2)C2C=CCC2C(c2ccccc2)N3)cc1 (configuration not stated) | 16.5% (inactive) | –
CC(=O)NS(=O)(=O)c1ccc(N=c2ssc3c2-c2ccc(C)cc2NC3(C)C)cc1 | 52.5% (active) | –
O=C(/C=C/c1ccccc1)NCCSCc1ccccc1Cl | -2.6% (inactive) | –
Cc1ccc(N/C=C2\CCCCC2=O)nc1 | 0.7% (inactive) | –

SMILES | inhibition (at 20 µM) | inhibition [1]
Cc1nn(C)cc1CNC(=O)c1cccc(F)c1 | -1.7% (inactive) | –
O=C(/C=C/c1ccccc1)Nc1cccnc1Cl | -1.1% (inactive) | –
O=C1S/C(=C\C=C\c2ccco2)C(=O)N1c1ccc(O)cc1 | 78.1% (active) | –
Cc1ccc(/C=C(/C#N)C(=O)NC(C)c2ccccc2)o1 (configuration not stated) | 3.2% (inactive) | –
CCOc1ccc(/C=C2/C(=O)N(c3ccc(OC)cc3)C(=S)N2CC(=O)OC)cc1OCC | 2.5% (inactive) | –
O=c1cc(O)c2sc(Nc3ccc(Cl)c(F)c3)nc2[nH]1 | 46.9% (inactive) | –
Cc1ccc(-n2cccc2/C=C2/C(=N)N3C(=NC2=O)SN=C3S(C)(=O)=O)cc1 | 77.1% (active) | –
COC(=O)Cn1cc(/C=C/c2cc[n+](C)cc2)c2ccccc21 | 115% (active) | 96.1%
COc1ccc2nc(N/C(N)=N/C(=S)Nc3cccc(C)c3)nc(C)c2c1 | 1.7% (inactive) | –
Cc1cc(C)c[n+](-c2nc3ccccc3nc2[N-]S(=O)(=O)c2ccc(Br)s2)c1 | 26.7% (inactive) | –
Cc1nc(C2COc3ccccc3O2)sc1C(=O)O (configuration not stated) | 1.6% (inactive) | –
CCN(CC)CCCC(C)Nc1c2ccc(Cl)cc2nc2ccc(OC)cc12 (configuration not stated) | 62.2% (active) | –
COc1ccc(N=C2NC(=O)CS2)c([N+](=O)[O-])c1 | -1.1% (inactive) | –
CCCCCOc1ccc(/C=c2\sc3nc(=O)c(-c4ccccc4)nn3c2=O)cc1OC | 51.8% (active) | –
O=C(CC1SC(=O)N(Cc2ccccc2Cl)C1=O)Nc1nccs1 (configuration not stated) | -0.8% (inactive) | –
COC(=O)CCSCC(=O)Nc1ccc(S(=O)(=O)N2CCOCC2)cc1OC | 0.8% (inactive) | –
CC1=NN(c2nc(-c3ccccc3)cs2)C(=O)C1 | 47.5% (inactive) | –
CC(C)(C)C(=O)Nc1ccc(C(=O)Nc2cccc(Oc3ccc(C(=O)O)c(C(=O)O)c3)c2)cc1 | 37.8% (inactive) | –
CCOC(=O)C1Cc2c([nH]c3ccccc23)CN1 (configuration not stated) | -0.5% (inactive) | –
Cc1ccc(C(=O)C2=C(O)C(=O)N(Cc3ccco3)C2c2cccc(Cl)c2)o1 (configuration not stated) | 25.7% (inactive) | –
CCOc1ccc(/C=C(\C)C(=O)c2c(C)cc(C)[nH]c2=O)cc1 | -0.3% (inactive) | –
Cc1ccc(N=C2NC(=O)S/C2=C\c2ccco2)cc1 | 47.8% (inactive) | –
COc1ccc(CCC(=O)Nc2ccccc2C(F)(F)F)cc1 | 0% (inactive) | –
